Laboratory results reported in paper PMC7862700, “An all-to-all approach to the identification of sequence-specific readers for epigenetic DNA modifications on cytosine”.

Legend:
Assay in all cases: DAPPL (digital affinity profiling via proximity ligation, sequencing); 10 mM Tris-HCl pH 7.5, 50 mM NaCl, 1 mM DTT, 4% glycerol, room temperature, 30 min; GST-TFs on glutathione beads, 16-mer random dsDNA library, 0.1% formaldehyde crosslink after washing; high values mean tight binding
FEV = molecular target: T1, FEV (Homo sapiens, UniProt Q99581 1-238); conditions: protein: recombinant; tags: N-terminal GST; dsDNA, one strand shown
T1 sequence: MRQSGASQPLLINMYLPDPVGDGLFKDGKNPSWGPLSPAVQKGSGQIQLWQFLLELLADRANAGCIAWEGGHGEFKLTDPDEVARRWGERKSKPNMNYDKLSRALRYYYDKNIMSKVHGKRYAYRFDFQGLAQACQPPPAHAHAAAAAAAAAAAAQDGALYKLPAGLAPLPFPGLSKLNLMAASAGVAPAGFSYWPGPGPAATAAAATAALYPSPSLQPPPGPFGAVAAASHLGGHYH
How it was run: (§1)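 After expression in yeast as GST fusions, human transcription factors were bound to glutathione beads, DNA-barcoded and mixed with a tag-only sample. The pools were incubated with 200 nmole of a 16-mer random double-stranded DNA library in Tris/NaCl/DTT/glycerol buffer (30 min, room temperature), washed and crosslinked with 0.1% formaldehyde. Proximity ligation with BsaI/T4 ligase ran for 1 h at 37 °C, before PCR amplification and sequencing on an Illumina NextSeq500. Binding signal is a hexamer's read frequency for a factor divided by its frequency for the tag-only sample.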

ETV5 = ETV5 (Homo sapiens, UniProt P41161 1-510); conditions: protein: recombinant; tags: N-terminal GST; dsDNA, one strand shown
How it was run: as §1

HSF1 = HSF1 (Homo sapiens, UniProt Q00613 1-529); conditions: protein: recombinant; tags: N-terminal GST; chain copies: 3; dsDNA, one strand shown
How it was run: as §1

SPIC = molecular target: T2, SPIC (Homo sapiens, UniProt Q8N5J4 1-248); conditions: protein: recombinant; tags: N-terminal GST; dsDNA, one strand shown
T2 sequence: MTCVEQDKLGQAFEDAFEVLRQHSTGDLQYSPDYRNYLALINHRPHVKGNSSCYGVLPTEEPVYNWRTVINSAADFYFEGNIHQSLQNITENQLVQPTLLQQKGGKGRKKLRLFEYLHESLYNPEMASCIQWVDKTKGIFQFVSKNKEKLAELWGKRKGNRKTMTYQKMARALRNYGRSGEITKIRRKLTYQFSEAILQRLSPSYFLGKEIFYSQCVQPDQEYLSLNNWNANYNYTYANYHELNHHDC
How it was run: as §1

ELF4 = ELF4 (Homo sapiens, UniProt Q99607 1-663); conditions: protein: recombinant; tags: N-terminal GST; dsDNA, one strand shown
How it was run: as §1

ELK4 = molecular target: T3, ELK4 (Homo sapiens, UniProt P28324-2 1-405); conditions: protein: recombinant; tags: N-terminal GST; dsDNA, one strand shown
T3 sequence: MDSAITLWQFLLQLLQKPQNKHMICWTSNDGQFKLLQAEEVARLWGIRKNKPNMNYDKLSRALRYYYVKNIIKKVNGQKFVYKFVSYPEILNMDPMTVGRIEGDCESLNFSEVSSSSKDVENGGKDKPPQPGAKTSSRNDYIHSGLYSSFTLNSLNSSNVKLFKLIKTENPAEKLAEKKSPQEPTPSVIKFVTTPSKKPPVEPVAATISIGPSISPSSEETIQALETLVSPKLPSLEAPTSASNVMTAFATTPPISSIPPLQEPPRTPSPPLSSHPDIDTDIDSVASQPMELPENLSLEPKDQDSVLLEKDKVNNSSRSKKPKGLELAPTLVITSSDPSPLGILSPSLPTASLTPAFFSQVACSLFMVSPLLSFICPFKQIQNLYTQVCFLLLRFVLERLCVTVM
How it was run: as §1

ETV2 = molecular target: T4, ETV2 (Homo sapiens, UniProt O00321 1-342); conditions: protein: recombinant; tags: N-terminal GST; dsDNA, one strand shown
T4 sequence: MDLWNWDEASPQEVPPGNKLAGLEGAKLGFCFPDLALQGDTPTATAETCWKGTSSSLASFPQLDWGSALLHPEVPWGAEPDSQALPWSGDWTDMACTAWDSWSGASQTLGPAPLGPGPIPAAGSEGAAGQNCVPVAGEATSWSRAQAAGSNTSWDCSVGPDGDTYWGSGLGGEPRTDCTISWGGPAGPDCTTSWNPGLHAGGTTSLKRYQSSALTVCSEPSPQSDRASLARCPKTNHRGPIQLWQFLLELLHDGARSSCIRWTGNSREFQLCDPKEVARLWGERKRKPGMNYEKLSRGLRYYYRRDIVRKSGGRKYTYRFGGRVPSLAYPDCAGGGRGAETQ
How it was run: as §1

ELF3 = molecular target: T5, ELF3 (Homo sapiens, UniProt P78545 1-371); conditions: protein: recombinant; tags: N-terminal GST; dsDNA, one strand shown
T5 sequence: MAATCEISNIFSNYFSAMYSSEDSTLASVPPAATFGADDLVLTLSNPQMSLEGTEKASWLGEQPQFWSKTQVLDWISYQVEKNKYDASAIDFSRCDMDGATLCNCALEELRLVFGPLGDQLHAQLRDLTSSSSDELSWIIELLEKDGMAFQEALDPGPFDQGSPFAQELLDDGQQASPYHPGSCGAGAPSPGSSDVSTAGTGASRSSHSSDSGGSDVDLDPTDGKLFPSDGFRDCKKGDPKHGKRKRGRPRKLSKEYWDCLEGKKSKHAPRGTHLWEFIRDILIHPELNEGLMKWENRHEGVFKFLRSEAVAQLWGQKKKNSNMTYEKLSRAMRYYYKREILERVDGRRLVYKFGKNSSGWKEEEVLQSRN
How it was run: as §1

CRX = CRX (Homo sapiens, UniProt O43186 1-299); conditions: protein: recombinant; tags: N-terminal GST; dsDNA, one strand shown
How it was run: as §1

ETV1 = ETV1 (Homo sapiens, UniProt P50549 1-477); conditions: protein: recombinant; tags: N-terminal GST; dsDNA, one strand shown
How it was run: as §1

ERF = molecular target: T6, ERF (Homo sapiens, UniProt P50548 1-548); conditions: protein: recombinant; tags: N-terminal GST; dsDNA, one strand shown
T6 sequence: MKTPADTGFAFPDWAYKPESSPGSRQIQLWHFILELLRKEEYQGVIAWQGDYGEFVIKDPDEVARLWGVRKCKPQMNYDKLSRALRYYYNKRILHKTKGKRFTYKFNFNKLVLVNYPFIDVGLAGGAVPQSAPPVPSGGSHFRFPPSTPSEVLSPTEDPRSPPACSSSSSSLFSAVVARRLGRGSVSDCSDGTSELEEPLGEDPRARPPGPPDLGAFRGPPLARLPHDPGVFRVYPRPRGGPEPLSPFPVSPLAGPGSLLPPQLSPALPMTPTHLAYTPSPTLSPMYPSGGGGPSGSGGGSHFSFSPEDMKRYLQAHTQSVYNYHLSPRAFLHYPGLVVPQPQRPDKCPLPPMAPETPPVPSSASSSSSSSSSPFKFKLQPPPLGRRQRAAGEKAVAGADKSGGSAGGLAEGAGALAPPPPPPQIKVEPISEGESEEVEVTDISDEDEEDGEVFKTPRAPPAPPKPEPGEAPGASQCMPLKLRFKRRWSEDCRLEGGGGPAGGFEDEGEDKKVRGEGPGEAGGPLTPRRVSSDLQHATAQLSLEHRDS
How it was run: as §1

ETV3L = molecular target: T7, ETV3L (Homo sapiens, UniProt Q6ZN32 1-361); conditions: protein: recombinant; tags: N-terminal GST; dsDNA, one strand shown
T7 sequence: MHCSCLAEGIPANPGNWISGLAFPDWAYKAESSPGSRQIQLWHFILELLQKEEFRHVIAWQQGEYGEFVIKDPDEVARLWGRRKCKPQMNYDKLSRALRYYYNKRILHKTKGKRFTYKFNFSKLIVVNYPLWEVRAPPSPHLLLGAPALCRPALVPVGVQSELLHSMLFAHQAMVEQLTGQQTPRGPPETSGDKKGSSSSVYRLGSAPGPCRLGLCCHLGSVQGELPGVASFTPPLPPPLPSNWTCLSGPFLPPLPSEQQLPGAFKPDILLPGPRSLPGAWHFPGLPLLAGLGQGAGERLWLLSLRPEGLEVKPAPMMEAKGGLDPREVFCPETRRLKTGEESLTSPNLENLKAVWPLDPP
How it was run: as §1

ETS2 = molecular target: T8, ETS2 (Homo sapiens, UniProt P15036 1-469); conditions: protein: recombinant; tags: N-terminal GST; dsDNA, one strand shown
T8 sequence: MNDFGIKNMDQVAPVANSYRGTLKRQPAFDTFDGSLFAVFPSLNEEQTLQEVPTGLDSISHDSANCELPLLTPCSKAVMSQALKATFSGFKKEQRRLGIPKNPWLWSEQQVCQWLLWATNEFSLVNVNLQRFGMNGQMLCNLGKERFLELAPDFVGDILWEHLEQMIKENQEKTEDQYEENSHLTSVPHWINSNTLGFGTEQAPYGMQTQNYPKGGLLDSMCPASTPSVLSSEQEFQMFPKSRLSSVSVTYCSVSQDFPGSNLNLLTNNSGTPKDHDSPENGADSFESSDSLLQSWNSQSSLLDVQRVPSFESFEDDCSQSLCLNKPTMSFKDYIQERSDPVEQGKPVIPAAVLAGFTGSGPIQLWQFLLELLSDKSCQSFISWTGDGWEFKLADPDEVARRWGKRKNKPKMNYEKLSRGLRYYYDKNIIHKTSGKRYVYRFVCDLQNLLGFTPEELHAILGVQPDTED
How it was run: as §1

SPDEF = molecular target: T9, SPDEF (Homo sapiens, UniProt O95238 1-335); conditions: protein: recombinant; tags: N-terminal GST; dsDNA, one strand shown
T9 sequence: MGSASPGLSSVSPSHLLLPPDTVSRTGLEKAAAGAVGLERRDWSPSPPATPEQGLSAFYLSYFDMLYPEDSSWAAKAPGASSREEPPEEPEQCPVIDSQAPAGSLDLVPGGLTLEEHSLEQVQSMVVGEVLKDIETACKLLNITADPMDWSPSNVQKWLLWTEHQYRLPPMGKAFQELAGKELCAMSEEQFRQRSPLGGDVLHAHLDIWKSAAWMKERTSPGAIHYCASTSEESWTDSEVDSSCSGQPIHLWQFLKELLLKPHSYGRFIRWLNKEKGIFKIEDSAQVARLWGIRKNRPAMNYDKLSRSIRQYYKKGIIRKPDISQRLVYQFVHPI
How it was run: as §1

ETV7 = molecular target: T10, ETV7 (Homo sapiens, UniProt Q9Y603 1-341); conditions: protein: recombinant; tags: N-terminal GST; dsDNA, one strand shown
T10 sequence: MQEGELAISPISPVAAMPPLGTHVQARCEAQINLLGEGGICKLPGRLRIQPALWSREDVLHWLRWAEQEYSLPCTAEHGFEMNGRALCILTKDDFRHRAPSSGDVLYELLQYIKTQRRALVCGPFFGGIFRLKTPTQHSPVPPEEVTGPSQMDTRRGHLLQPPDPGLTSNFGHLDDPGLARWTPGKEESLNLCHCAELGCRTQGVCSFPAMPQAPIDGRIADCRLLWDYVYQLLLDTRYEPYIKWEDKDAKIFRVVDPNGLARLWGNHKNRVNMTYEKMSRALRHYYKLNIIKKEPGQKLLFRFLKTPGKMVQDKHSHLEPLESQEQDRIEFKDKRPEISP
How it was run: as §1

ELF5 = molecular target: T11, ELF5 (Homo sapiens, UniProt Q9UKW6-2 1-255); conditions: protein: recombinant; tags: N-terminal GST; dsDNA, one strand shown
T11 sequence: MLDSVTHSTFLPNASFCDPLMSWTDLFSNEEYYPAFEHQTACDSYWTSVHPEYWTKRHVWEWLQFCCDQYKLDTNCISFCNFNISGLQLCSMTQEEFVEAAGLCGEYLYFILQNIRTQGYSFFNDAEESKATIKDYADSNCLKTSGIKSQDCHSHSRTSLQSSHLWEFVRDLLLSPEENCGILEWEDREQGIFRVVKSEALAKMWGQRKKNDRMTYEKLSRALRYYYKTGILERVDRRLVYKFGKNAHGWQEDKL
How it was run: as §1

ETV3 = molecular target: T12, ETV3 (Homo sapiens, UniProt P41162-2 1-143); conditions: protein: recombinant; tags: N-terminal GST; dsDNA, one strand shown
T12 sequence: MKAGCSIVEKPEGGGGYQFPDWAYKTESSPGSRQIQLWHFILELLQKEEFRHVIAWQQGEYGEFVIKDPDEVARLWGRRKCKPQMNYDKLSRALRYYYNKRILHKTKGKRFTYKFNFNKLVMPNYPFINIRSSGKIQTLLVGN
How it was run: as §1

ETV6 = ETV6 (Homo sapiens, UniProt P41212 1-452); conditions: protein: recombinant; tags: N-terminal GST; dsDNA, one strand shown
How it was run: as §1

Sequence of ETV1 (P50549 whole entry): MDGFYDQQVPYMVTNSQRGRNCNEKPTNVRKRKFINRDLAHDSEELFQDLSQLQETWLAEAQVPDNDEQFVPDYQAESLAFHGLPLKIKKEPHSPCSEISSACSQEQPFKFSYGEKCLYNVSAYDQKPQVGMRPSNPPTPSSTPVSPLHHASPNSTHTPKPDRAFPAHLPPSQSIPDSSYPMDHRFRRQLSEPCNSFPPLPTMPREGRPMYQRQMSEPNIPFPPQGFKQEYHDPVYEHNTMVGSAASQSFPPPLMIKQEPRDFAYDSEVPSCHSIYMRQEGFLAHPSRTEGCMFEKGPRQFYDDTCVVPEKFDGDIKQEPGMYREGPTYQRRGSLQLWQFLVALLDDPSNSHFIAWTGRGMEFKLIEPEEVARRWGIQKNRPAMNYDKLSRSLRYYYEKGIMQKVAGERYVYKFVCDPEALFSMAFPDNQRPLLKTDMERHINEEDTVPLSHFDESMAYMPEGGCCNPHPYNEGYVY
Sequence of HSF1 (Q00613 whole entry): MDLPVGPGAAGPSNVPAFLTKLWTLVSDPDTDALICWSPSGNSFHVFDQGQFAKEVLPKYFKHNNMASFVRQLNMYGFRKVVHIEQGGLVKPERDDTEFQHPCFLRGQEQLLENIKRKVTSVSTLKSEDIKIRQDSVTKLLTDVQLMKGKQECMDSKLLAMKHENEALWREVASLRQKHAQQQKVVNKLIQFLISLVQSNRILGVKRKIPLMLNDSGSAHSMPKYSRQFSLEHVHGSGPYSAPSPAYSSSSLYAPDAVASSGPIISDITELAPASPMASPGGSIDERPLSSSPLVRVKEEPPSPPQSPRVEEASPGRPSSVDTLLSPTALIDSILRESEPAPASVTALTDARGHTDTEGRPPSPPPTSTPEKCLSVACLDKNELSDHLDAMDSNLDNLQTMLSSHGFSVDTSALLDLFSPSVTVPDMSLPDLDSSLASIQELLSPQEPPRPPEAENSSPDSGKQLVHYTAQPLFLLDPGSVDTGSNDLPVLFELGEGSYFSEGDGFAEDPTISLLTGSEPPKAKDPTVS
Sequence of ETV5 (P41161 whole entry): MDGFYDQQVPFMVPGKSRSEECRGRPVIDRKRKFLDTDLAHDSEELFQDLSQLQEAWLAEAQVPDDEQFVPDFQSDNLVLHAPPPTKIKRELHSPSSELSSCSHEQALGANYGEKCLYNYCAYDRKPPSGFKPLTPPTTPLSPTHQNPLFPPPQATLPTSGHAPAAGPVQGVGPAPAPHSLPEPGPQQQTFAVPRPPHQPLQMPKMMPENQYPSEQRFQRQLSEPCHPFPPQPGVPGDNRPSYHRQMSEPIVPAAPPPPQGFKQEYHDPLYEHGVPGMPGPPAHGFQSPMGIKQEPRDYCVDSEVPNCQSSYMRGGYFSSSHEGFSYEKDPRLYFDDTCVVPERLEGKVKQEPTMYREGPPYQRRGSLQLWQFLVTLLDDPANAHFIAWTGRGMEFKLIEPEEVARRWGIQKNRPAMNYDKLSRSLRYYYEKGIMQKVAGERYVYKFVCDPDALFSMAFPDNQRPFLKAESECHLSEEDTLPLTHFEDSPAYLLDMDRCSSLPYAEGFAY
Sequence of ETV6 (P41212 whole entry): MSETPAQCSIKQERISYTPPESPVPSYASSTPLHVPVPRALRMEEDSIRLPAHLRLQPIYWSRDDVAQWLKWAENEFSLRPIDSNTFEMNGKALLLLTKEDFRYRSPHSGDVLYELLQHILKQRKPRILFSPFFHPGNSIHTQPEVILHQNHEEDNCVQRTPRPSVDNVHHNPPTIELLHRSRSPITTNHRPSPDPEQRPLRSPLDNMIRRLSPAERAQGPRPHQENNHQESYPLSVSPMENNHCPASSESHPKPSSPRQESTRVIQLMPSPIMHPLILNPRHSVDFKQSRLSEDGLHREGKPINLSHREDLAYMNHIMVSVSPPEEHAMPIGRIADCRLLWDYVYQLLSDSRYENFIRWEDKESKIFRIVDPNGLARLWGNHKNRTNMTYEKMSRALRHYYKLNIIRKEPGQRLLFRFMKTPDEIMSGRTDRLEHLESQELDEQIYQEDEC
Sequence of CRX (O43186 whole entry): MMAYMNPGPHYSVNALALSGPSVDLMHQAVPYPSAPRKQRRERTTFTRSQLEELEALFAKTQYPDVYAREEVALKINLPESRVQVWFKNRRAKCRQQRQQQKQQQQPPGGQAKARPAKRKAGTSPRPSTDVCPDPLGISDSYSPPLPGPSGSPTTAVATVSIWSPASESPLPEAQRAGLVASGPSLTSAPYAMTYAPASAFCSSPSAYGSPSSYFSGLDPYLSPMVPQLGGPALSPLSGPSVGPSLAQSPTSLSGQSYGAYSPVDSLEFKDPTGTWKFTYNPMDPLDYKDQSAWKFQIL
Sequence of ELF4 (Q99607 whole entry): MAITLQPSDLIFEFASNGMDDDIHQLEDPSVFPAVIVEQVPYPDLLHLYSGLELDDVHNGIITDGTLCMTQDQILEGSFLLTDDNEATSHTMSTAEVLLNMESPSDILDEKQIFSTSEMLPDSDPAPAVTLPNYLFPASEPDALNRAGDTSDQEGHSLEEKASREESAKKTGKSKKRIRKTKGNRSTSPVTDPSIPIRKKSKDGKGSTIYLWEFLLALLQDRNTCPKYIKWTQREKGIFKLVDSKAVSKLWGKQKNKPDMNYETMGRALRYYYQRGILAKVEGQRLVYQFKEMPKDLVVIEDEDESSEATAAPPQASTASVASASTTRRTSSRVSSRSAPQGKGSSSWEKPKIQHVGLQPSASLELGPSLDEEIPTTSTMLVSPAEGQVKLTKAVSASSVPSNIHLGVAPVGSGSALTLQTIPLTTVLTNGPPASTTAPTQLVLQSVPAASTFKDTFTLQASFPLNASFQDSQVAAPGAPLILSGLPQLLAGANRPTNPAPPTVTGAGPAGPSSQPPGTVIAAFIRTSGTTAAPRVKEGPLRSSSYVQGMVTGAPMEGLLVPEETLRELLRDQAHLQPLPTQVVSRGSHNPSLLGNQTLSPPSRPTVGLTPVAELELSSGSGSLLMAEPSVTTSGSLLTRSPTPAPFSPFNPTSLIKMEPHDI

With TTATGG the binding signal (FEV) was 1.33 fold enrichment (6-mer frequency, TF over GST control), the binding signal (ETV5) was 1.39 fold enrichment (6-mer frequency, TF over GST control) and the binding signal (HSF1) was 1.74 fold enrichment (6-mer frequency, TF over GST control). For the same sequence, the binding signal (SPIC) was 1.53 fold enrichment (6-mer frequency, TF over GST control), the binding signal (ELF4) was 1.31 fold enrichment (6-mer frequency, TF over GST control) and the binding signal (ELK4) was 1.24 fold enrichment (6-mer frequency, TF over GST control). For the same sequence, the binding signal (ETV2) was 1.45 fold enrichment (6-mer frequency, TF over GST control), the binding signal (ELF3) was 1.53 fold enrichment (6-mer frequency, TF over GST control) and the binding signal (CRX) was 2.62 fold enrichment (6-mer frequency, TF over GST control). The binding signal (ETV1) was 1.41 fold enrichment (6-mer frequency, TF over GST control), the binding signal (ERF) was 1.31 fold enrichment (6-mer frequency, TF over GST control) and the binding signal (ETV3L) was 1.32 fold enrichment (6-mer frequency, TF over GST control). For the same sequence, the binding signal (ETS2) was 1.26 fold enrichment (6-mer frequency, TF over GST control), the binding signal (SPDEF) was 1.26 fold enrichment (6-mer frequency, TF over GST control) and the binding signal (ETV7) was 1.36 fold enrichment (6-mer frequency, TF over GST control). For the same sequence, the binding signal (ELF5) was 1.28 fold enrichment (6-mer frequency, TF over GST control), the binding signal (ETV3) was 1.44 fold enrichment (6-mer frequency, TF over GST control) and the binding signal (ETV6) was 1.35 fold enrichment (6-mer frequency, TF over GST control).
